Reference: PubChem BioAssay
Active and inactive are the calls of the source.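 How the source made its calls, unless noted: active means inhibition above 50%; inactive means the rest.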

Experiment: antimalarial activity against Dd2 strain (AID 2302;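 active means growth inhibition above 50% at the single 2 µM test dose, taken to imply half-maximal potency below 2 µM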;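 further: 0% = DMSO untreated growth and 100% = chloroquine plus artemisinin killed control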)
Conditions: P. falciparum Dd2 in RBCs, LDH growth readout, 72 h; at 2 µM; hits give high values
In the case of `COc1ccc(-c2ccc(NC(=O)c3ccc(F)cc3)cc2)cc1CN1CCCN(C)CC1`, the growth inhibition was 35% (inactive). For `Cc1cccc(NC(c2cccs2)c2c(NC(=O)c3ccccc3)sc(C)c2C)n1` (stereo not drawn), the growth inhibition was 80% (active). In the case of `CC1CCc2c(C(=O)N3CCc4ccccc4C3)csc2C1` (stereo not drawn), the growth inhibition was 75% (active).

Experiment: HepG2 cytotoxicity, primary screen, cytotoxicity control for P. falciparum antimalarial project, cell-based, ATP luminescence (AID 2303);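 further: 0% = DMSO wells and 100% = digitonin-killed cells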
Conditions: HepG2 viability, 24-48 h, at 10 µM, hits give high values
In the case of `COc1ccc(OCCn2cc(C(=O)c3ccco3)c3ccccc32)cc1`, the inhibition was 17% (inactive). With `COc1ccc(CN2CCC(NCc3cccc(C(F)(F)F)c3)CC2)cc1` the inhibition was 6% (inactive). In the case of `C=CCN1C(=O)CN(S(=O)(=O)c2ccc(-n3nc(C)cc3C)cc2)C1=S`, the inhibition was 5% (inactive). For `CN(C)CCCOc1cc(NC(=O)Nc2ccc(-c3ccncc3)c3ccccc23)ccc1I`, the inhibition was 46% (inactive). With `CCOC(=O)c1ccc(N2CCN(c3cc(C)ccc3C)CC2)c(NC(=O)Nc2ccc(Cl)c(Cl)c2)c1` the inhibition was 7% (inactive). With `O=S(=O)(c1ccccc1Cl)N1CCCCC(c2ccc(C(F)(F)F)cc2)=N1` the inhibition was 22% (inactive). In the case of `COc1ccc(CC2(c3ccc(F)cc3)N=C(N)N(CCCc3cccnc3)C2=O)cc1` (stereo not drawn), the inhibition was 12% (inactive). In the case of `O=C(NC1CCCCC1)N(CCCn1ccnc1)Cc1csc(-c2ccc(CNCc3ccccc3)cc2)n1`, the inhibition was 5% (inactive). In the case of `CCC(CC)NCc1c(O)ccc2c(CNC(CC)CC)c(O)ccc12`, the inhibition was 4% (inactive). With `O=S(=O)(Nc1cccc(CCN2CCCCC2CCN2CCCC2)c1)c1cccc2ccccc12` (stereo not drawn) the inhibition was 23% (inactive). In the case of `CC(C)[C@H](NC(=O)c1c(CN2CCC(N3CCCCC3)CC2)c(-c2ccccc2)nc2cc(O)ccc12)c1ccccc1`, the inhibition was 10% (inactive). With `COc1cc(NC(=O)c2sc(-c3ccc(Cl)cc3)cc2Cl)ccc1OCCN1CCCC1` the inhibition was 72% (active). In the case of `COc1cc2nc(N3CCC(CNC(=O)c4cccc5cccnc45)CC3)nc(N)c2cc1OC`, the inhibition was 34% (inactive). With `CNc1ccc(CNCc2ccc(-c3ccc(-c4nc5ccc(C(F)(F)F)cc5[nH]4)s3)cc2)cc1` the inhibition was 44% (inactive). In the case of `COc1ccc(CN(C)CCCc2ccc(NC(=O)c3cccc4c(=O)c5cccc(F)c5[nH]c34)cc2)cc1OC`, the inhibition was 100% (active). With `CCCC(C)Nc1nc(C)cc(N[C@@H](Cc2ccccc2)C(=O)NCc2cccc(F)c2)n1` (stereo partly drawn) the inhibition was 9% (inactive). With `COC(=O)c1cccc(CNCc2cccc(-c3ccc(-c4nc5c(C)cccc5[nH]4)s3)c2)c1` the inhibition was -4% (inactive). For `COc1cc(NCCCCCNc2cc(Cl)nc3ccccc23)nc2ccccc12`, the inhibition was 17% (inactive). For `CCN1CCN(c2ccc(NC(=O)c3cc4c(C)nn(-c5ccccc5)c4s3)cc2C)CC1`, the inhibition was 32% (inactive). For `CC(C#N)Cc1ccc(-c2cnc(N)c3cc(-c4ccnc(N)n4)ccc23)cc1` (stereo not drawn), the inhibition was 56% (active). In the case of `COc1ccc(C(=O)[C@H]2C[C@@H]2CN(C)CCC(O)c2ccc(Cl)c(Cl)c2)cc1` (stereo partly drawn), the inhibition was 24% (inactive). In the case of `Cc1ccc(OCC2CCN(c3ncc(C(=O)NC4CC4)cc3Cl)CC2)cc1`, the inhibition was 2% (inactive). With `O=C(Nc1cccc(-c2cccc(-c3nc4ccccc4[nH]3)c2)c1)Nc1ccc2c(c1)OCO2` the inhibition was 25% (inactive). With `CCN1CCN(Cc2c(O)ccc3c(=O)c(Oc4cc(C)cc(C)c4)c(C(F)(F)F)oc23)CC1` the inhibition was 6% (inactive). With `c1ccc(C2=NN=C(c3ccccn3)[C@H]3[C@H]4C[C@@H]([C@@H]23)[C@@H]2[C@H]4[C@H]3C[C@@H]2c2ccccc23)nc1` the inhibition was 39% (inactive). In the case of `CN(c1ccc(C(=O)N[C@@H](CCC(=O)O)C(=O)O)cc1)S(=O)(=O)c1ccc2nc(N)[nH]c(=O)c2c1`, the inhibition was 16% (inactive). For `C=CCc1cc(Cc2cnc(N)nc2N)c2ccc(C)nc2c1OC`, the inhibition was 11% (inactive). In the case of `COc1c(Br)cc(Br)cc1-c1ccc(CN2C3CCCC2CCC3)[nH]1`, the inhibition was 42% (inactive). With `Cc1cc(N[C@@H](Cc2ccccc2)C(=O)NCc2cccc(F)c2)nc(NCCOc2ccccc2)n1` the inhibition was 0% (inactive). In the case of `Cn1c(N)c(N=O)c(=O)[nH]c1=O`, the inhibition was 58% (active). In the case of `O=C(Nc1cc(F)cc(-c2cccnc2)c1)c1ccc2c(=O)n(Cc3ccccc3)cnc2c1`, the inhibition was 7% (inactive). With `Cn1ccc(C(=O)Nc2ccc3c(c2)CN(Cc2ccc(N4CCCC4)o2)CCC3)n1` the inhibition was 19% (inactive). In the case of `COc1cc(OC)cc(-c2nn(-c3ccc([N+](=O)[O-])cc3C#N)c(=S)n2Cc2ccco2)c1`, the inhibition was 11% (inactive). For `CCCCCN1CCCN(Cc2cccc(NC(=O)c3ccc(-c4ccccc4)cc3)c2)CC1`, the inhibition was 23% (inactive). With `C[C@@H]1CCC[C@H](C)N1C[C@@H](O)CNS(=O)(=O)c1cccc(C(F)(F)F)c1` the inhibition was 4% (inactive). For `O=C1c2ccc([N+](=O)[O-])cc2C(=O)N1c1ccc2[nH]ncc2c1`, the inhibition was 11% (inactive). In the case of `NC(=NC1CC1)c1ccc2nc(CCCCCc3nc4ccc(C(N)=NC5CC5)cc4[nH]3)[nH]c2c1`, the inhibition was -3% (inactive). In the case of `COc1ccc(-c2ccc(NC(=O)c3ccc(F)cc3)cc2)cc1CN1CCCN(C)CC1`, the inhibition was 29% (inactive). For `Cc1cccc(NC(c2cccs2)c2c(NC(=O)c3ccccc3)sc(C)c2C)n1` (stereo not drawn), the inhibition was -8% (inactive). For `CC1CCc2c(C(=O)N3CCc4ccccc4C3)csc2C1` (stereo not drawn), the inhibition was 9% (inactive).
